# Experimental data: the supplement of paper PMC8728848
# The entries come from a sample that favours the strongest signals as a whole.
# How the values were obtained:
# Test in all cases: glycan array binding signal (z-score within array); higher = stronger binding
# Conditions in all cases: glycan notation: IUPAC condensed, linker removed
# [1] = target: Fuc(a1-2)Gal(b1-3)GalNAc(a1-3)[Fuc(a1-2)]Gal(b1-4)Glc
# Summary of the method: (§1)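 Negative Z-scores can be read as non-binding. The Z-score is calculated within each array and then averaged across arrays of one protein sequence at different concentrations or buffers and across linkers. Arrays, 3228 in all, were curated from the Consortium for Functional Glycomics database and kept only where the protein sequence was available.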
# [2] = target: Fuc(a1-2)Gal(b1-4)[Fuc(a1-3)]GlcNAc
# Summary of the method: as §1
# [3] = target: Fuc(a1-2)[Gal(a1-3)]Gal(b1-3)GalNAc
# Summary of the method: as §1
# [4] = target: Fuc(a1-2)[Gal(a1-3)]Gal(b1-3)GlcNAc(b1-2)Man(a1-3)[Fuc(a1-2)[Gal(a1-3)]Gal(b1-3)GlcNAc(b1-2)Man(a1-6)]Man(b1-4)GlcNAc(b1-4)GlcNAc
# Summary of the method: as §1
# [5] = target: Fuc(a1-2)[Gal(a1-3)]Gal(b1-3)GlcNAc(b1-2)Man(a1-3)[Fuc(a1-2)[Gal(a1-3)]Gal(b1-3)GlcNAc(b1-2)Man(a1-6)]Man(b1-4)GlcNAc(b1-4)[Fuc(a1-6)]GlcNAc
# Summary of the method: as §1
# [6] = target: Fuc(a1-2)[Gal(a1-3)]Gal(b1-4)GlcNAc(b1-2)Man(a1-3)[Fuc(a1-2)[Gal(a1-3)]Gal(b1-4)GlcNAc(b1-2)Man(a1-6)]Man(b1-4)GlcNAc(b1-4)GlcNAc
# Summary of the method: as §1
# [7] = target: Fuc(a1-2)[GalNAc(b1-3)]Gal
# Summary of the method: as §1
# [8] = target: Fuc(a1-3)[Gal(b1-4)]GlcNAc(b1-3)GalNAc
# Summary of the method: as §1
# [9] = target: Fuc(a1-3)[Gal(b1-4)]GlcNAc(b1-6)[Gal(b1-3)GlcNAc(b1-3)]Gal(b1-4)Glc
# Summary of the method: as §1
# Gal(a1-2)Gal = target: Gal(a1-2)Gal
# Summary of the method: as §1
# [10] = target: Gal(a1-3)Fuc(a1-2)Gal(b1-4)GlcNAc(b1-3)[Gal(a1-3)Fuc(a1-2)Gal(b1-4)GlcNAc(b1-6)]GalNAc
# Summary of the method: as §1
# [11] = target: Gal(a1-3)Gal(b1-3)GlcNAc(b1-2)Man
# Summary of the method: as §1
# Gal(a1-3)Gal(b1-4)GlcNAc = target: Gal(a1-3)Gal(b1-4)GlcNAc
# Summary of the method: as §1
# [12] = target: Gal(a1-3)Gal(b1-4)GlcNAc(b1-2)Man(a1-3)[Gal(a1-3)Gal(b1-4)GlcNAc(b1-2)Man(a1-6)]Man(b1-4)GlcNAc(b1-4)GlcNAc
# Summary of the method: as §1
# [13] = target: Gal(a1-3)Gal(b1-4)[Fuc(a1-3)]GlcNAc
# Summary of the method: as §1
# [14] = target: Gal(a1-3)[Gal(a1-4)]Gal(b1-4)GlcNAc
# Summary of the method: as §1
# [15] = target: Gal(a1-4)Gal(b1-3)GlcNAc(b1-2)Man(a1-3)[Gal(a1-4)Gal(b1-3)GlcNAc(b1-2)Man(a1-6)]Man(b1-4)GlcNAc(b1-4)GlcNAc
# Summary of the method: as §1
# [16] = target: Gal(a1-4)Gal(b1-4)GlcNAc(b1-2)Man(a1-3)[Gal(a1-4)Gal(b1-4)GlcNAc(b1-2)Man(a1-6)]Man(b1-4)GlcNAc(b1-4)GlcNAc
# Summary of the method: as §1
# Gal(a1-4)GlcNAc = target: Gal(a1-4)GlcNAc
# Summary of the method: as §1
# [17] = target: Gal(b1-3)GalNAc(a1-3)[Fuc(a1-2)]Gal(b1-4)GlcNAc
# Summary of the method: as §1
# [18] = target: Gal(b1-3)GlcNAc(a1-6)Gal(b1-4)GlcNAc
# Summary of the method: as §1
# Gal(b1-3)GlcNAc(b1-2)Man = target: Gal(b1-3)GlcNAc(b1-2)Man
# Summary of the method: as §1
# [19] = target: Gal(b1-3)GlcNAc(b1-2)[Gal(b1-3)GlcNAc(b1-6)]Man(a1-6)[Gal(b1-3)GlcNAc(b1-2)Man(a1-3)]Man(b1-4)GlcNAc(b1-4)GlcNAc
# Summary of the method: as §1
# [20] = target: Gal(b1-3)GlcNAc(b1-3)Gal(b1-4)GlcNAc
# Summary of the method: as §1
# [21] = target: Gal(b1-3)GlcNAc(b1-3)Gal(b1-4)GlcNAc(b1-6)[Gal(b1-3)GlcNAc(b1-3)]Gal(b1-4)Glc
# Summary of the method: as §1
# [22] = target: Gal(b1-3)GlcNAc(b1-3)Gal(b1-4)[Fuc(a1-3)]GlcNAc
# Summary of the method: as §1
# [23] = target: Gal(b1-4)GlcNAc(b1-2)Man(a1-3)[Gal(b1-4)GlcNAc(b1-2)Man(a1-6)][Gal(b1-4)GlcNAc(b1-4)]Man(b1-4)GlcNAc(b1-4)[Fuc(a1-6)]GlcNAc
# Summary of the method: as §1
# [24] = target: Gal(b1-4)GlcNAc(b1-2)Man(a1-3)[GlcNAc(b1-4)][Gal(b1-4)GlcNAc(b1-2)Man(a1-6)]Man(b1-4)GlcNAc(b1-4)GlcNAc
# Summary of the method: as §1
# [25] = target: Gal(b1-4)GlcNAc(b1-2)Man(a1-6)Man(b1-4)GlcNAc(b1-4)GlcNAc
# Summary of the method: as §1
# [26] = target: Gal(b1-4)GlcNAc(b1-3)Gal(b1-4)GlcNAc(b1-3)Gal(b1-4)GlcNAc(b1-3)Gal(b1-4)GlcNAc(b1-3)Gal(b1-4)GlcNAc(b1-3)Gal(b1-4)GlcNAc(b1-2)Man(a1-3)[Gal(b1-4)GlcNAc(b1-3)Gal(b1-4)GlcNAc(b1-3)Gal(b1-4)GlcNAc(b1-3)Gal(b1-4)GlcNAc(b1-3)Gal(b1-4)GlcNAc(b1-3)Gal(b1-4)GlcNAc(b1-2)Man(a1-6)]Man(b1-4)GlcNAc(b1-4)GlcNAc
# Summary of the method: as §1
# Gal3S(b1-4)Glc = target: Gal3S(b1-4)Glc
# Summary of the method: as §1
# Gal3S(b1-4)GlcNAc = target: Gal3S(b1-4)GlcNAc
# Summary of the method: as §1
# [27] = target: GalNAc(a1-3)GalNAc(b1-3)Gal(a1-4)Gal(b1-4)Glc
# Summary of the method: as §1
# GalNAc3S(b1-4)GlcNAc = target: GalNAc3S(b1-4)GlcNAc
# Summary of the method: as §1
# [28] = target: GlcNAc(a1-4)Gal(b1-4)GlcNAc
# Summary of the method: as §1
# [29] = target: GlcNAc(b1-2)[GlcNAc(b1-4)]Man(a1-3)[GlcNAc(b1-4)][GlcNAc(b1-2)[GlcNAc(b1-6)]Man(a1-6)]Man(b1-4)GlcNAc(b1-4)GlcNAc
# Summary of the method: as §1
# [30] = target: GlcNAc(b1-2)[GlcNAc(b1-4)]Man(a1-3)[GlcNAc(b1-4)][GlcNAc(b1-2)[GlcNAc(b1-6)]Man(a1-6)]Man(b1-4)GlcNAc(b1-4)[Fuc(a1-6)]GlcNAc
# Summary of the method: as §1
# [31] = target: GlcNAc(b1-3)Gal(b1-4)GlcNAc
# Summary of the method: as §1
# [32] = target: GlcNAc(b1-3)Gal(b1-4)GlcNAc(b1-3)Gal(b1-4)GlcNAc(b1-2)Man(a1-3)[GlcNAc(b1-3)Gal(b1-4)GlcNAc(b1-3)Gal(b1-4)GlcNAc(b1-2)Man(a1-6)]Man(b1-4)GlcNAc(b1-4)GlcNAc
# Summary of the method: as §1
# [33] = target: GlcNAc(b1-3)Gal(b1-4)GlcNAc(b1-3)GalNAc
# Summary of the method: as §1
# [34] = target: GlcNAc(b1-3)[GlcNAc(b1-4)][GlcNAc(b1-6)]GlcNAc
# Summary of the method: as §1
# [35] = target: GlcNAc(b1-3)[GlcNAc(b1-6)]GalNAc
# Summary of the method: as §1
# [36] = target: Neu5Ac(a2-3)Gal(b1-3)GlcNAc(b1-2)Man(a1-3)[GlcNAc(b1-4)][Neu5Ac(a2-3)Gal(b1-3)GlcNAc(b1-2)Man(a1-6)]Man(b1-4)GlcNAc(b1-4)GlcNAc
# Summary of the method: as §1
# [37] = target: Neu5Ac(a2-3)Gal(b1-4)GlcNAc(b1-2)Man
# Summary of the method: as §1
# [38] = target: Neu5Ac(a2-3)Gal(b1-4)GlcNAc(b1-2)Man(a1-3)[Neu5Ac(a2-3)Gal(b1-4)GlcNAc(b1-2)Man(a1-6)]Man(b1-4)GlcNAc(b1-4)[Fuc(a1-6)]GlcNAc
# Summary of the method: as §1
# [39] = target: Neu5Ac(a2-3)Gal(b1-4)GlcNAc(b1-3)Gal(b1-4)GlcNAc(b1-2)Man(a1-3)[Neu5Ac(a2-3)Gal(b1-4)GlcNAc(b1-3)Gal(b1-4)GlcNAc(b1-2)Man(a1-6)]Man(b1-4)GlcNAc(b1-4)GlcNAc
# Summary of the method: as §1
# [40] = target: Neu5Ac(a2-3)Gal(b1-4)GlcNAc(b1-6)[Gal(b1-3)]GalNAc
# Summary of the method: as §1
# [41] = target: Neu5Ac(a2-3)Gal(b1-4)GlcNAc(b1-6)[Neu5Ac(a2-3)Gal(b1-3)]GalNAc
# Summary of the method: as §1
# [42] = target: Neu5Ac(a2-3)Gal(b1-4)[Fuc(a1-3)]GlcNAc(b1-2)Man
# Summary of the method: as §1
# [43] = target: Neu5Ac(a2-3)GalNAc(b1-4)GlcNAc
# Summary of the method: as §1
# [44] = target: Neu5Ac(a2-6)GlcNAc(b1-4)GlcNAc(b1-4)GlcNAc
# Summary of the method: as §1
# [45] = target: Neu5Ac(a2-8)Neu5Ac(a2-8)Neu5Ac
# Summary of the method: as §1
# [46] = target: Neu5Ac9Ac(a2-3)Gal(b1-4)GlcNAc
# Summary of the method: as §1
binder,measurement,setting,value
GSL-I-B4 (Griffonia simplicifolia) (protein) NFWSDVEDSIIFQGDANTTAGTLQLCKTNQYGTPLQWSAGRALYSDPVQLWDNKTESVASFYTEFTFFLKITGNGPADGLAFFLAPPDSDVKDAGEYLGLFNKSTATQPSKNQVVAVEFDTWTNPNFPEPSYRHIGINVNSIVSVATKRWEDSDIFSGKIATARISYDGSAEILTVVLSYPDGSDYILSHSVDMRQNLPESVRVGISASTGNNQFLTVYILSWRFSSNLQSTSVKAAMEPEITRTVV,glycan array binding signal (z-score),[1],-0.132
same,glycan array binding signal (z-score),[2],-0.131
same,glycan array binding signal (z-score),[3],0.853
same,glycan array binding signal (z-score),[4],1.74
same,glycan array binding signal (z-score),[5],0.077
same,glycan array binding signal (z-score),[6],3.69
same,glycan array binding signal (z-score),[7],-0.12
same,glycan array binding signal (z-score),[8],-0.197
same,glycan array binding signal (z-score),[9],-0.155
same,glycan array binding signal (z-score),Gal(a1-2)Gal,5.94
same,glycan array binding signal (z-score),[10],1.98
same,glycan array binding signal (z-score),[11],1.88
same,glycan array binding signal (z-score),Gal(a1-3)Gal(b1-4)GlcNAc,2
same,glycan array binding signal (z-score),[12],7.78
same,glycan array binding signal (z-score),[13],6.03
same,glycan array binding signal (z-score),[14],1.71
same,glycan array binding signal (z-score),[15],5.37
same,glycan array binding signal (z-score),[16],1.52
same,glycan array binding signal (z-score),Gal(a1-4)GlcNAc,13.8
same,glycan array binding signal (z-score),[17],-0.212
same,glycan array binding signal (z-score),[18],-0.155
same,glycan array binding signal (z-score),Gal(b1-3)GlcNAc(b1-2)Man,-0.171
same,glycan array binding signal (z-score),[19],-0.138
same,glycan array binding signal (z-score),[20],-0.228
same,glycan array binding signal (z-score),[21],-0.187
same,glycan array binding signal (z-score),[22],-0.177
same,glycan array binding signal (z-score),[23],-0.172
same,glycan array binding signal (z-score),[24],-0.15
same,glycan array binding signal (z-score),[25],-0.205
same,glycan array binding signal (z-score),[26],-0.133
same,glycan array binding signal (z-score),Gal3S(b1-4)Glc,-0.151
same,glycan array binding signal (z-score),Gal3S(b1-4)GlcNAc,-0.174
same,glycan array binding signal (z-score),[27],-0.156
same,glycan array binding signal (z-score),GalNAc3S(b1-4)GlcNAc,-0.159
same,glycan array binding signal (z-score),[28],-0.12
same,glycan array binding signal (z-score),[29],-0.089
same,glycan array binding signal (z-score),[30],-0.062
same,glycan array binding signal (z-score),[31],-0.186
same,glycan array binding signal (z-score),[32],0.066
same,glycan array binding signal (z-score),[33],-0.208
same,glycan array binding signal (z-score),[34],-0.144
same,glycan array binding signal (z-score),[35],-0.161
same,glycan array binding signal (z-score),[36],-0.151
same,glycan array binding signal (z-score),[37],-0.197
same,glycan array binding signal (z-score),[38],-0.214
same,glycan array binding signal (z-score),[39],0.149
same,glycan array binding signal (z-score),[40],-0.23
same,glycan array binding signal (z-score),[41],-0.212
same,glycan array binding signal (z-score),[42],-0.187
same,glycan array binding signal (z-score),[43],-0.157
same,glycan array binding signal (z-score),[44],-0.169
same,glycan array binding signal (z-score),[45],-0.144
same,glycan array binding signal (z-score),[46],-0.134
